Experimental findings from PubChem BioAssay are described below.

Structures are written as SMILES. Activity calls are given as the source filed them. Unless noted, how the calls were made is not given here.

Assay [1] can be described thus: resazurin metabolic signal in HepG2 cells – cell-based, resazurin fluorescence, 24 h, PK04 Diversity Set, profiling panel (AID 1172). The settings on record: HepG2 viability, higher = more signal. Background: Alamar Blue is a resazurin reagent that responds to reducing activity.
A short description of assay [2]: budding yeast growth changes without added modifier – OD600, strain BY4716, 24 h, basal condition, primary screen (AID 1173). The settings on record: S. cerevisiae BY4716 growth, OD600, 24 h; higher = more signal, called active from +8 up or from −8 down.
Assay [3] is described as follows: viability profiling in MM1S myeloma cells – cell-based, resazurin fluorescence, basal, 24 h, PK04 Diversity Set, profiling panel (AID 1174).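 Further: MM1S multiple myeloma cell line.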 The settings on record: higher = more signal, called active from +8 up or from −8 down.
In assay [4] the target is Dihydroorotate dehydrogenase (quinone), mitochondrial (Plasmodium falciparum (isolate 3D7)) (UniProt Q08210). The assay can be described thus: inhibition of P. falciparum DHODH – biochemical, C-terminal His tag, absorbance 600 nm, primary screen (AID 1175).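 Further: recombinant parasite enzyme with a five histidine tag at its C terminus.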 The settings on record: PfDHODH enzyme, DCIP absorbance 600 nm; higher = more signal, called active from +8 up or from −8 down.

A short description of assay [5]: inhibition of PAO1 biofilm formation – strain PAO1, LB-PBS medium, absorbance 600 nm, primary screen (AID 1176). To be noted: P. aeruginosa PAO1 growth/biofilm, A600, 12 h; higher = more signal.
The nature of assay [6]: growth modulation of vineyard yeast isolate – strain RM11-1a, OD600, basal, 24 h, primary screen (AID 1177).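 Further: cultures grown under basal conditions with no added stressor.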 To be noted: S. cerevisiae RM11-1a growth, OD600, 24 h; higher = more signal, called active from +8 up or from −8 down.
The nature of assay [7]: growth of efflux-deficient E. coli DRC39 – strain DRC39, OD650, 24 h, E. coli filamentation inducers, primary screen (AID 1178).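 Further: growth measured as culture turbidity by optical density at 650 nm.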 The settings on record: E. coli DRC39 acrAB, higher = more signal, called active from +8 up or from −8 down.
Assay [8] can be described thus: growth of efflux-deficient E. coli DRC39 – strain DRC39, OD650, 48 h, E. coli filamentation inducers, primary screen (AID 1179).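 Further: screen aims at cell division blockers that make cells filament.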 To be noted: E. coli DRC39 delta-acrAB growth, higher = more signal, called active from +8 up or from −8 down.
Assay [9] in a line: viability profiling in RPMI8226 myeloma cells – cell-based, resazurin fluorescence, basal, 24 h, PK04 Diversity Set, profiling panel (AID 1180).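 Further: RPMI8826 multiple myeloma cell line at 5000 cells per well.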 To be noted: higher = more signal.
Assay [10] addresses E3 ubiquitin-protein ligase XIAP (Homo sapiens) (UniProt P98170). Put plainly: small molecules binding XIAP protein – biophysical, small-molecule microarray, fluorescence 635 nm, primary screen (AID 1181).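 Further: score merges 667 nm emission and signal to noise over triplicate slides.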 To be noted: higher = more signal.
The test system of assay [11] is XIP peptide (Xip251-270) binding. The assay can be described thus: XIP fragment 251-270 binding compounds – biochemical, small-molecule microarray, fluorescence 635/667 nm, 0.1 µg/mL protein, primary screen (AID 1182). To be noted: fluorescent protein binding, 635 nm, higher = more signal, called active from +8 up or from −8 down.
Assay [12] concerns XIP peptide (Xip251-270). The assay can be described thus: compounds binding XIP fragment 251-270 – biochemical, small-molecule microarray, fluorescence 635/667 nm, 0.5 µg/mL protein, primary screen (AID 1183). The settings on record: fluorescence 635 nm, higher = more signal.
Assay [13] in a line: blood-stage malaria parasite viability loss – strain 3D7, DAPI fluorescence, 100 nL, primary screen (AID 1184).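 Further: parasites grown inside human red blood cells in medium with human serum.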 The settings on record: P. falciparum 3D7 growth, 3 d, higher = more signal.
Assay [14] deals with Homeobox protein Hox-A13 (Mus musculus) (UniProt Q62424). The assay can be described thus: disruptors of Hoxa13 oligonucleotide interaction – biochemical, fluorescence polarization, labeled oligonucleotide, primary screen (AID 1185). To be noted: Hoxa13:DNA binding, 15 min, higher = more signal, called active from +8 up or from −8 down. For orientation: In fluorescence polarisation assays a small probe gives low polarisation when free and higher when bound to something large.

Assay [15] can be described thus: blockers of DNA damage checkpoint Chk1 activation – imaging, HeLa, hydroxyurea, phospho-Chk1 antibody, percent positive cells, primary screen (AID 1186). The settings on record: hydroxyurea-induced phospho-Chk1 immunofluorescence imaging, higher = more signal.
The nature of assay [16]: blockers of DNA damage checkpoint Chk1 activation – imaging, HeLa, hydroxyurea, phospho-Chk1 nuclear intensity, primary screen (AID 1187). The settings on record: hydroxyurea-induced phospho-Chk1 immunofluorescence imaging, higher = more signal.

E3 ubiquitin-protein ligase XIAP (Homo sapiens), sequence (P98170 whole entry, looked up, the tested form may be a part): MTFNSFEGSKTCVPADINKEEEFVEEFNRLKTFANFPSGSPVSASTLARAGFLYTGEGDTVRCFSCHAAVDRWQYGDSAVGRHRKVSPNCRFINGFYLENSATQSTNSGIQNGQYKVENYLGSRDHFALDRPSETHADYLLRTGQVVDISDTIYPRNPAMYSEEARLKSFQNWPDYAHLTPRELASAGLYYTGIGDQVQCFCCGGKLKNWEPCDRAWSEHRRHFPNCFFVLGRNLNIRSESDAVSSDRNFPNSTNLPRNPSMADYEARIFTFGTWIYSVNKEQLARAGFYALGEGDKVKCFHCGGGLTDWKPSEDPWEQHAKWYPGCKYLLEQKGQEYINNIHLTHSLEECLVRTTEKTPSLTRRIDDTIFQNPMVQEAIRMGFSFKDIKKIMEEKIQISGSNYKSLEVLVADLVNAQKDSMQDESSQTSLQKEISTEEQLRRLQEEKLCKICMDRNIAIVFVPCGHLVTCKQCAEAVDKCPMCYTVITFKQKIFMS
Homeobox protein Hox-A13 (Mus musculus), sequence (Q62424 whole entry, looked up): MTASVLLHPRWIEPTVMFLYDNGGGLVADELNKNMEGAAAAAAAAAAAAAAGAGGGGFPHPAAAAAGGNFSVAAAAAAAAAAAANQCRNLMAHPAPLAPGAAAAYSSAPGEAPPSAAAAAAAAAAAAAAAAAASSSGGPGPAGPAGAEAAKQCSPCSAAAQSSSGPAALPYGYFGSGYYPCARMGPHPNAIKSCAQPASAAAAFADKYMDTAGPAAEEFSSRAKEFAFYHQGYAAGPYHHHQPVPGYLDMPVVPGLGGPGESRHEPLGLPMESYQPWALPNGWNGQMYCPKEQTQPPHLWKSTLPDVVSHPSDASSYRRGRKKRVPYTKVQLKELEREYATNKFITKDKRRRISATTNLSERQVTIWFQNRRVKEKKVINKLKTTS
Dihydroorotate dehydrogenase (quinone), mitochondrial (Plasmodium falciparum (isolate 3D7)), sequence (Q08210 whole entry, looked up): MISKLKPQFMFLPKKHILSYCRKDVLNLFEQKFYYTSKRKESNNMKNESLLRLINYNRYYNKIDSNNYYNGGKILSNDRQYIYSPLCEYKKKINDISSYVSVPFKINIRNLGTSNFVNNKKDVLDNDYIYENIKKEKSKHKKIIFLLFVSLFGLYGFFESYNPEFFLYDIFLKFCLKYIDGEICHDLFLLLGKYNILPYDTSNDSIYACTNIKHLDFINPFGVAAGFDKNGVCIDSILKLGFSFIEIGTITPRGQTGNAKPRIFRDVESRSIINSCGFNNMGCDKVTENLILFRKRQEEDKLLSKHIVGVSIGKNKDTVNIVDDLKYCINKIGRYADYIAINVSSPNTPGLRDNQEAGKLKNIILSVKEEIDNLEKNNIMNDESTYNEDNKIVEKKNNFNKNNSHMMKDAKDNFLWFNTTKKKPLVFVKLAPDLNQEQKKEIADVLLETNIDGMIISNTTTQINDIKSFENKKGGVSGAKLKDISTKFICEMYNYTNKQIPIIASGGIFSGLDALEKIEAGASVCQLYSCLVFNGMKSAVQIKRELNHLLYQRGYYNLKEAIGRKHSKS

Take `NC(=O)NCC#Cc1ccc2c(c1)[C@]1(C(=O)N2)[C@H](c2ccc(OCCO)cc2)N2[C@H](c3ccccc3)[C@H](c3ccccc3)OC(=O)[C@H]2[C@@H]1C(=O)NC[C@H](O)c1ccccc1`: the z-score in assay [1] was 1.12; in assay [2], 1.63 (inactive); in assay [3], 0.473 (inactive); in [5], 0.489 (inactive); in assay [6] it was 2.58 (inactive); in [7], 0.826 (inactive). Also, the z-score is 0.107 (inactive) in [8]; 1.29 in [9]; -0.833 in [13]; -3.2 (inactive) in [14]; -0.261 (inactive) in assay [15]; -0.572 (inactive) in assay [16]. The composite z-score in assay [4] was -0.256 (inactive); in assay [10], 0.0697; in [11], -0.133 (inactive); in assay [12] it was 0.594.
Take `C[C@@H]1ON(c2ccc(I)cc2)[C@H](c2cccc(NC(=O)OCC3c4ccccc4-c4ccccc43)c2)[C@H]1C(=O)N1C(=O)OC[C@H]1Cc1ccccc1`: the z-score in [1] was 0.742; in [2], -1.04 (inactive); in assay [3], 0.965 (inactive); in [5], 0.13 (inactive); in assay [6], 0.774 (inactive); in [7], 1.32 (inactive). The z-score in assay [8] was 0.818 (inactive); in [9], 1.06; in assay [13] it was -1.27; in [14], 2.16 (inactive); in assay [15], 0.095 (inactive); in assay [16], 0.0287 (inactive). Moreover, the composite z-score in [4] was 0.14 (inactive); in assay [10] it was -0.412; in assay [11] it was -0.283 (inactive); in assay [12], 0.771.
As to `COC(=O)C1(Cc2ccccc2)C=C2C(=C(C)C(=O)C2C)CN1` (centres undefined), the z-score is -0.896 in assay [1]; 1.1 (inactive) in assay [2]; -0.86 (inactive) in assay [3]; 0.452 (inactive) in assay [5]; -0.527 (inactive) in [6]; 0.858 (inactive) in assay [7]. The z-score in assay [8] was 1.2 (inactive); in assay [9], -0.625; in assay [13] it was 0.235; in assay [14], -5.82 (inactive); in assay [15], 0.0869 (inactive); in assay [16], 0.244 (inactive). In addition, the composite z-score in [4] is -1.98 (inactive); in assay [10], -0.168; in [11], -0.217 (inactive); in assay [12] it was 0.943.
Regarding `O=C1C[C@@](C(=O)O)(c2ccc([N+](=O)[O-])cc2)[C@@H](c2ccc(CO)cc2)N1C1CCCCC1`, the z-score was -0.562 in assay [1]; 0.408 (inactive) in [2]; -0.544 (inactive) in [3]; -0.0123 (inactive) in assay [5]; 1.3 (inactive) in [6]; 0.576 (inactive) in [7]. The z-score in assay [8] was -0.199 (inactive); in assay [9], 0.0311; in [13] it was -1.13; in [14], -4.33 (inactive); in assay [15] it was -0.119 (inactive); in assay [16], 0.0584 (inactive). The composite z-score is -0.0999 (inactive) in [4], -0.193 in [10], 0.803 (inactive) in [11] and 0.73 in [12].
Turning to `COC(=O)[C@@]1(Cc2ccc(F)cc2)[C@H]2c3cc(C(=O)N4CCCC4)n(CCc4ccccn4)c3C[C@H]2CN1C(=O)c1ccccc1`, the z-score in [1] was -0.386; in [2], 0.842 (inactive); in [3], -0.232 (inactive); in [5], 0.647 (inactive); in [6], 0.564 (inactive); in [7] it was -0.803 (inactive). Also, the z-score in assay [8] is -0.588 (inactive); in [9], -0.102; in assay [13], -1.31; in assay [14], -4.83 (inactive); in assay [15] it was 0.227 (inactive); in [16] it was 0.247 (inactive). Also, the composite z-score in assay [4] is 0.224 (inactive); in assay [10], 0.0853; in assay [11], 0.405 (inactive); in assay [12], -0.189.
Consider `COCCOC(=O)N1C(=O)[C@@]2(c3cc(C#CCCO)ccc31)[C@H](c1ccccc1OCCO)N1[C@H](c3ccccc3)[C@H](c3ccccc3)OC(=O)[C@H]1[C@@H]2C(N)=O`, for which the z-score is -0.0989 in [1]; 1.42 (inactive) in assay [2]; -1.49 (inactive) in assay [3]; -0.0199 (inactive) in assay [5]; 2.34 (inactive) in assay [6]; 0.641 (inactive) in [7]. The z-score in [8] was -0.605 (inactive); in [9], -1.45; in [13], -2.22; in [14], -3.69 (inactive); in assay [15], -0.271 (inactive); in [16] it was -0.0408 (inactive). The composite z-score is -0.0125 (inactive) in assay [4], -0.02 in [10], 0.316 (inactive) in assay [11] and 0.732 in [12].
Regarding `C=CCC(OC(C)=O)[C@@H]1[C@@H](N(Cc2cc3ccccc3o2)C(=O)Cc2ccc(OC)cc2)c2cc(OCCCO)ccc2N1C(=O)c1ccc2ccccc2n1` (some centres undefined), the z-score in assay [1] is -1.11; in assay [2] it was -0.791 (inactive); in assay [3], 0.472 (inactive); in [5], 0.268 (inactive); in assay [6] it was -0.266 (inactive); in assay [7], 0.945 (inactive). The z-score in [8] is 0.346 (inactive); in [9], -0.0391; in assay [13], -2.17; in assay [14], -2.1 (inactive); in assay [15], 0.16 (inactive); in assay [16], 0.158 (inactive). For the same molecule, the composite z-score in assay [4] was 0.278 (inactive); in assay [10], -0.058; in assay [11], -0.206 (inactive); in assay [12], -0.454.
Regarding `COCCOC(=O)N1C(=O)[C@@]2(c3ccccc31)[C@H](C(=O)N1CCN(c3ncccn3)CC1)[C@H]1C(=O)O[C@H](c3ccccc3)[C@H](c3ccccc3)N1[C@@H]2c1ccccc1OCCO`, the z-score in assay [1] is -0.482; in assay [2], 1.76 (inactive); in assay [3], -0.684 (inactive); in assay [5] it was 3.3 (inactive); in assay [6] it was 2.04 (inactive); in assay [7], 0.858 (inactive). The z-score in assay [8] was 0.611 (inactive); in [9], 1.69; in assay [13], -1.99; in assay [14], -1.77 (inactive); in assay [15], -0.356 (inactive); in assay [16], -0.484 (inactive). The composite z-score was -1.35 (inactive) in [4], -0.0095 in assay [10], 0.044 (inactive) in assay [11] and 0.597 in [12].
For `COC(=O)[C@@]1(Cc2ccc(F)cc2)[C@H]2c3cc(C(=O)N4CCCC4)n(Cc4ccccn4)c3C[C@H]2CN1C(=O)c1ccccc1`, the z-score in assay [1] is -1.52; in [2], 1.32 (inactive); in [3] it was -2.15 (inactive); in assay [5] it was 1.03 (inactive); in assay [6] it was 0.938 (inactive); in [7], -0.81 (inactive). For the same molecule, the z-score in assay [8] was -0.962 (inactive); in assay [9], -2.45; in [13], -1.68; in [14], -4.98 (inactive); in assay [15], 0.0348 (inactive); in [16] it was -0.0643 (inactive). Besides, the composite z-score was 0.29 (inactive) in [4], 0.0945 in [10], 0.224 (inactive) in [11] and 0.769 in assay [12].
